Values joined by “and” are separate entries in the source; they are usually repeats but may differ in a detail not shown here. Equal values may be shown once. Results filed as inconclusive are left out. Active and inactive are the calls of the source.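 Rule for the calls, unless noted: active = inhibition above the screen-wide mean plus 3 SD, about 51%; inactive = the rest.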
Columns and labels:
[1] = yeast TOR pathway RPL19A-GFP modulators, primary screen, cell-based, S. cerevisiae, multiplex flow cytometry (AID 1862; in the data active = percent of DMSO control GFP below about 86%;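 note: lower values mimic rapamycin by blocking the RPL19A rise seen in DMSO cells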); conditions: S. cerevisiae RPL19A-GFP strain, flow cytometry fluorescence, 3 h; at 10 µM; stronger effect = lower value
[2] = modulators of MEP2-GFP levels in yeast, primary screen, S. cerevisiae, multiplex flow cytometry (AID 1867;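 active = GFP response, as percent of the DMSO control, above the screen-wide mean plus 3 SD, about 139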;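 note: median GFP channel fluorescence of barcode-gated MEP2-GFP cells measured by flow cytometry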); conditions: S. cerevisiae MEP2-GFP strain, 3 h, at 10 µM, stronger effect = higher value, 100% means same as DMSO wells
[3] = modulators of CIT2-GFP expression in yeast, primary screen, S. cerevisiae, GFP fusion, multiplex flow cytometry (AID 1870;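 active = percent response above a set limit, the screen-wide mean plus 3 SD, cut at about 130% in these data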;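 note: barcoded CIT2-GFP strain pooled with four other GFP strains with rapamycin as positive control; median GFP fluorescence per well over plate mean of DMSO wells so 100% = DMSO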); conditions: 3 h, at 10 µM, stronger effect = higher value
[4] = modulators of LAP4-GFP expression in yeast, primary screen, S. cerevisiae, multiplex flow cytometry (AID 1873;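 active = GFP signal, as percent of the solvent control, above the screen mean plus 3 SD, about 149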); conditions: 3 h, at 10 µM, stronger effect = higher value
[5] = modulators of AGP1-GFP expression in yeast TOR pathway, primary screen, cell-based, multiplex flow cytometry, S. cerevisiae (AID 1887;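 active = GFP signal above the screen-wide mean plus 3 SD, that is over about 124.5% of the solvent control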;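 note: AGP1-GFP fusion strain of S. cerevisiae within a five-strain barcoded multiplex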); conditions: 3 h, at 10 µM, stronger effect = higher value
[6] = inhibitors of CD8+ T cell-vesicle binding, pilot screen, LFA-1/ICAM-1 modulator project, MLPCN validation set, flow cytometry (AID 2523;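 active = response below a set limit, under 55% cells CD8-positive and vesicle-bound, and CD8 cells' 90th-percentile brightness under 279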;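 for vesicle binding response: mean PE anti-B7-1 fluorescence of CD8+ cells relative to row control; 100% = QL9-loaded vesicles with DMSO vehicle in the same plate row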); conditions: 2C mouse CD8+ T cells, at 7 µM, stronger effect = lower value; double positive events: measured here: CD8+/vesicle+ event percentage
[7] = molecular target: Integrin beta-1 (Homo sapiens) + Integrin alpha-4 (Homo sapiens) (UniProt P13612+P05556); test: inhibition of HUTS-21 binding to VLA-4, pilot screen, VLA-4 allosteric modulator project, U937 cells, HUTS-21 mAb, flow cytometry, validation set (AID 2674;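 active = inhibition above 50%, about 3 SD of the validation set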;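 note: antibody binding induced by the VLA-4 ligand LDV present at three times its Kd; 0% = LDV ligand with antibody and no compound and 100% = antibody without LDV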); conditions: HUTS-21 LIBS mAb binding, at 6.7 µM, stronger effect = higher value, binding induced by LDV ligand
Chain of Integrin beta-1 (Homo sapiens) + Integrin alpha-4 (Homo sapiens) (P05556 whole entry, looked up): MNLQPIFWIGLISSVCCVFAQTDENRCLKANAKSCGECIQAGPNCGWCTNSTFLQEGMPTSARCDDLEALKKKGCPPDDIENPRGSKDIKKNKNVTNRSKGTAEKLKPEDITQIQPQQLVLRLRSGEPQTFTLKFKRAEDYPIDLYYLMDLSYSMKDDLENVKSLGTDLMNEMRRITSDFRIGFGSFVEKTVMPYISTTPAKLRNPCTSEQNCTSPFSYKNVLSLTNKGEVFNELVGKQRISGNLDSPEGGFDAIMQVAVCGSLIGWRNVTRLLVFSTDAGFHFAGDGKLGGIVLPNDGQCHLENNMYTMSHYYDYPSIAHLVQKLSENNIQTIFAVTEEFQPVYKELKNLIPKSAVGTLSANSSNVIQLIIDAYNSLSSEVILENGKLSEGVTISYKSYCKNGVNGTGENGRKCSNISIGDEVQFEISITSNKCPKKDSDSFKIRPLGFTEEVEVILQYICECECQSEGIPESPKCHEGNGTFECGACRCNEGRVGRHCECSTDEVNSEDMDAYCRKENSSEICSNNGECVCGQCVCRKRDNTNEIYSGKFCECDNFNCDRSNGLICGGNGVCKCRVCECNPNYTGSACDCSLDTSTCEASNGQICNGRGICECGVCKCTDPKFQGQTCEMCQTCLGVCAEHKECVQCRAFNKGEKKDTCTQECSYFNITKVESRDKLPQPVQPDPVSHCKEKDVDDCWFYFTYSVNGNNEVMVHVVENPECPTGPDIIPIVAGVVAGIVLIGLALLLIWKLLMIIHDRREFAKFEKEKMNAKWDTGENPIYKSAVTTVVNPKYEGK
Chain of Integrin beta-1 (Homo sapiens) + Integrin alpha-4 (Homo sapiens) (P13612 whole entry, looked up): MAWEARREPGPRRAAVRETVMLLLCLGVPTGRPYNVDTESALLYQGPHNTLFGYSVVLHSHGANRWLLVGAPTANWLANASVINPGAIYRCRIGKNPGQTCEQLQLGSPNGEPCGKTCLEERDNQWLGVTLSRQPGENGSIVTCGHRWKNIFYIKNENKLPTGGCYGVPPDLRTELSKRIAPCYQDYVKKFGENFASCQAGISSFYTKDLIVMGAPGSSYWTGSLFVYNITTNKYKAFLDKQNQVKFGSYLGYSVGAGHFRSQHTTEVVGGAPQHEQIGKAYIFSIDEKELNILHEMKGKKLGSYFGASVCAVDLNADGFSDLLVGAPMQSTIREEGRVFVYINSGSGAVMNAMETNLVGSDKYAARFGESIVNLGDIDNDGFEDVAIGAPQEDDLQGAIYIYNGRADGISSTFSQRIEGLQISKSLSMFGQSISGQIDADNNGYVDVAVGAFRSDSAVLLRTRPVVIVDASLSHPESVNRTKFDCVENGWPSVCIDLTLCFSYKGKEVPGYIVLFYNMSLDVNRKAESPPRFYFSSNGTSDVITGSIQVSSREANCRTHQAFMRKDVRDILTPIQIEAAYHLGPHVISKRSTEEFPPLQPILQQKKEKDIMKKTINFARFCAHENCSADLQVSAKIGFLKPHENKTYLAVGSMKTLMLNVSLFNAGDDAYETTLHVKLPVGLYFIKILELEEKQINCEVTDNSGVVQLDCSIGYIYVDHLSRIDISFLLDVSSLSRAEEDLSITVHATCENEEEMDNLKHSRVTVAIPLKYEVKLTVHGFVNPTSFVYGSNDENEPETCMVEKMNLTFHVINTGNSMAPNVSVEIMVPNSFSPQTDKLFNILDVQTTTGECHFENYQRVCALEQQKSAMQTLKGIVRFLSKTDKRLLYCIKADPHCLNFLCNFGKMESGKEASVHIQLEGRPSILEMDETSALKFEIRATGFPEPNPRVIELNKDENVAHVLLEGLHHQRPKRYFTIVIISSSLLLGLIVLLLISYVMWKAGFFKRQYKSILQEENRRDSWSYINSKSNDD

[8] = superoxide lowering in aged yeast cells, pilot screen, validation compound set (AID 2706;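 active = superoxide response below 65% of plate, a cut near 3 SD across the whole screen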;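 note: yeast exposed to compound for one week at 30 degrees C before staining; 100% = mean of all compound wells on the same plate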); conditions: S. cerevisiae aging, superoxide DHE fluorescence; at 10 µM; stronger effect = lower value
[9] = molecular target: Beta-adrenergic receptor kinase 1 (Homo sapiens) (UniProt P25098); test: GRK2 binders displacing RNA aptamer, biochemical, validation, human GRK2, bead flow cytometry (AID 488806;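 active = aptamer binding inhibition above 30%, about 3 SD of noise from non-fluorescent compounds; inactive = inhibition at or below 30%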); conditions: bead-bound GRK2, FAM-aptamer displacement, at 10 µM, stronger effect = higher value
Chain of Beta-adrenergic receptor kinase 1 (Homo sapiens) (P25098 whole entry, looked up): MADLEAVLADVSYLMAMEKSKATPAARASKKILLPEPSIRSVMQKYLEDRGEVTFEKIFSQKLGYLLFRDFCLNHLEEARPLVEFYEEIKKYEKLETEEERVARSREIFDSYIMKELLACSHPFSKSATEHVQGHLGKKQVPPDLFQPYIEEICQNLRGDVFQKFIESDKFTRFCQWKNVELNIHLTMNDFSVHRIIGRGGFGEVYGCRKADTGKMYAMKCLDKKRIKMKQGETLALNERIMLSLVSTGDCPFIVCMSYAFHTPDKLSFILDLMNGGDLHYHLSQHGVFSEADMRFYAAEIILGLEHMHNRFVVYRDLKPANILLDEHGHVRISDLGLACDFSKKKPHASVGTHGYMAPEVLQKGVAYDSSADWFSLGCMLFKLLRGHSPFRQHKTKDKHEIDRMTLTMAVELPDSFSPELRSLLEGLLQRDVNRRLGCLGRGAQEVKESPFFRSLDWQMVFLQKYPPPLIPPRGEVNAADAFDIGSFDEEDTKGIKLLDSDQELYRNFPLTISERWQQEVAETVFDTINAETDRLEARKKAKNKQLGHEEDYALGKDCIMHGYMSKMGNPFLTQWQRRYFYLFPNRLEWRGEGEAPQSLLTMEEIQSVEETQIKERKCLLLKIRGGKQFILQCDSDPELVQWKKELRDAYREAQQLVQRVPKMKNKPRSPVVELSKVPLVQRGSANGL

[10] = molecular target: Beta-2 adrenergic receptor (Homo sapiens) (UniProt P07550); test: beta2AR agonists driving receptor internalization, pilot screen, cell-based, FAP fluorogen, flow cytometry, validation set (AID 504459;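 active = percent response above 42, roughly 3 SD of non-fluorescent test compounds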;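 note: agonist-driven loss of surface beta2AR via internalization measured by FAP dye flow cytometry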); conditions: Am2.2-beta2AR cells, FAP surface receptor flow cytometry; at 10 µM; stronger effect = higher value
Chain of Beta-2 adrenergic receptor (Homo sapiens) (P07550 whole entry, looked up): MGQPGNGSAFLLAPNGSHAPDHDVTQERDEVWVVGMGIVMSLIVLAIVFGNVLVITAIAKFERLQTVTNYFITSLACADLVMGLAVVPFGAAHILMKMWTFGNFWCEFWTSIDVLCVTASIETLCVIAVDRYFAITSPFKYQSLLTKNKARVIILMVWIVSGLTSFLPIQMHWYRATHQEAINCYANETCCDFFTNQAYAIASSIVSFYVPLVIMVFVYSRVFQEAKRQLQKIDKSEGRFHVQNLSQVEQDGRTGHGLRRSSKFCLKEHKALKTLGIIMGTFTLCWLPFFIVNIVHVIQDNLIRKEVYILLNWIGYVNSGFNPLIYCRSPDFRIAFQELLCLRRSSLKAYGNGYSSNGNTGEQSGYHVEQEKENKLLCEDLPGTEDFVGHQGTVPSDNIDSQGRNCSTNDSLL

[11] = molecular target: AP-2 complex subunit beta (Homo sapiens) (UniProt P63010); test: inhibitors of arrestin peptide binding to AP2, pilot screen, biochemical, validation set, GST-AP2 beads, flow cytometry (AID 504541;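 active = inhibition above 54%, about 3 SD of non-fluorescent compounds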;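 note: AP2 carries R879A mutation and is captured from E. coli lysate; bead-bound FITC arrestin peptide fluorescence measuring arrestin peptide binding to AP2; 0% = DMSO wells and 100% = excess unlabeled arrestin peptide control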); conditions: FITC arrestin peptide, at 10 µM, stronger effect = higher value, AP2 beta2 appendage fragment, R879A mutant
Chain of AP-2 complex subunit beta (Homo sapiens) (P63010 whole entry, looked up, the tested form may be a part, one chain of several): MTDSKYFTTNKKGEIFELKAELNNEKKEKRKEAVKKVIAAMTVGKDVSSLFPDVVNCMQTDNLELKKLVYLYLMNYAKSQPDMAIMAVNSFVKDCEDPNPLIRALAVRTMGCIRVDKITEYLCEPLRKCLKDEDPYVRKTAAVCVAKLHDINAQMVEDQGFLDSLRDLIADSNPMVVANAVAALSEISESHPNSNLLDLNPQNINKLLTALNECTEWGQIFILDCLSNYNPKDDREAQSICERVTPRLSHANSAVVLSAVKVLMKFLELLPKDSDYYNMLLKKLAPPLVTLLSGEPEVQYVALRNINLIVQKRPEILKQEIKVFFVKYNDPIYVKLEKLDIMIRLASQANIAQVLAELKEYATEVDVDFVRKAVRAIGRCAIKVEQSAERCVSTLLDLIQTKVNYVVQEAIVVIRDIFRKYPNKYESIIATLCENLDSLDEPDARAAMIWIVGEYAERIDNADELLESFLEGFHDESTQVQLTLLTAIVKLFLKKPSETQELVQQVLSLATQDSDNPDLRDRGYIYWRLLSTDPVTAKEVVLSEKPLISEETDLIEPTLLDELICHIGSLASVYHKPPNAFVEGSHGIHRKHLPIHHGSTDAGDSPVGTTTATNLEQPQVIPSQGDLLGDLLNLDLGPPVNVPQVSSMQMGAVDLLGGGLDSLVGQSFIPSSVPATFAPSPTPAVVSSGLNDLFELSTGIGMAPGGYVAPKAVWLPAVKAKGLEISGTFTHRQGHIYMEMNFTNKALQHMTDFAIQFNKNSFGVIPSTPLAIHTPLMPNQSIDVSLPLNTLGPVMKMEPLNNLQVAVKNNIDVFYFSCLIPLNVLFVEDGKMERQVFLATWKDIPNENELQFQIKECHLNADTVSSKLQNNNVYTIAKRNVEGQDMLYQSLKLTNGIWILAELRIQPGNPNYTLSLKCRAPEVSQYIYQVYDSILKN

[12] = yeast V-ATPase proton transport modulators, S. cerevisiae, pHLuorin, HTS validation (AID 504600; in the data active = response above about 15%;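 note: plate controls were DMSO for no effect and reference compound for full effect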); conditions: S. cerevisiae pHLuorin cytosolic pH, at 10 µM, stronger effect = higher value
[13] = test system: anti-desmoglein-3 scFv antibody binding to human DSG3; test: inhibitors of anti-DSG3 scFv binding to DSG3, pilot screen, biochemical, validation compound set, bead-based, flow cytometry (AID 588368;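 active = binding below the plate cutoff, the plate median minus 3 SD, with a reading above zero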;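 note: signal is the median channel fluorescence of bead-bound GFP antibody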); conditions: Protein G beads, DSG3-Fc, scFv-GFP binding, at 10 µM, stronger effect = lower value
[14] = inhibitors of fungal efflux pumps CDR1, CDR2, MDR1, pilot screen, validation compound set, multiplex, phenotypic (AID 588506;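 active = efflux inhibition above 0.42, the validation set average plus 4 SD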;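 note: Nile Red retained in cells so higher fluorescence means more efflux inhibition; 0 = negative control wells and 1 = enniatin B 25 µM full block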); conditions: S. cerevisiae pump-expressing triplex, Nile Red efflux flow cytometry; at 10 µM; stronger effect = higher value; the pumps come from Candida albicans
[15] = molecular target: ATP-binding cassette sub-family B member 6 (Homo sapiens) (UniProt Q9NP58); test: ABCB6 transporter inhibitors, pilot screen, K562-ABCB6 cells, flow cytometry, validation set (AID 588550); conditions: K562-ABCB6 porphyrin accumulation, 1 h, at 10 µM, stronger effect = higher value;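 note: 0% = DMSO wells and 100% = benzethonium chloride 70 µM positive control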
Chain of ATP-binding cassette sub-family B member 6 (Homo sapiens) (Q9NP58 whole entry, looked up): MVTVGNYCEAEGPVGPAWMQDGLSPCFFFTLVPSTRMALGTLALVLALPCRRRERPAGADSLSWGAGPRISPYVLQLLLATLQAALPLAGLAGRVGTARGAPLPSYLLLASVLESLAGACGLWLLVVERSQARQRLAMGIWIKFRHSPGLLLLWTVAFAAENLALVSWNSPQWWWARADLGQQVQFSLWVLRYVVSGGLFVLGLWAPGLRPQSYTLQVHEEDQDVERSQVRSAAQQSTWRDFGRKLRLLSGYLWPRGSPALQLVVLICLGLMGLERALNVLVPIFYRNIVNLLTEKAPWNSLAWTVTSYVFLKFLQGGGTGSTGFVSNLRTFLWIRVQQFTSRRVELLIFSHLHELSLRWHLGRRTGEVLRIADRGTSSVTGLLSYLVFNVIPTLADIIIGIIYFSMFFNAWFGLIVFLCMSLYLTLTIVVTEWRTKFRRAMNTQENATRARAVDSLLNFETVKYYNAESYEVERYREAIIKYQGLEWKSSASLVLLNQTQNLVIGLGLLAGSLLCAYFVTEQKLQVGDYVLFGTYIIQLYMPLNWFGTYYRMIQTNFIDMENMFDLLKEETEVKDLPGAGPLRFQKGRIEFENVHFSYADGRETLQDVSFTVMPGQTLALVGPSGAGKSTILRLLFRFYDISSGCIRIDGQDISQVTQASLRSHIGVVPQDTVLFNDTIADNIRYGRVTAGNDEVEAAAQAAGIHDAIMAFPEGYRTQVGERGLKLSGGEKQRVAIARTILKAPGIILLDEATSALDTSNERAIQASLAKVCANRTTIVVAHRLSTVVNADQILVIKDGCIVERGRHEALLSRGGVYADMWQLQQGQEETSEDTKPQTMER

[16] = promoters of myeloid differentiation in arrested cells, primary screen, cell-based, GFP/MAC1 double positive, flow cytometry, validation set (AID 588685;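 active = differentiation response of at least 50%, scaled between solvent and reference control, from cells with both markers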;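 note: compound exposure lasts four days before antibody staining and flow analysis; 0% = DMSO wells and 100% = 5 µM fulvestrant positive control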); conditions: ER-HoxA9 marrow cells, stronger effect = higher value, normalized: vehicle 0, fulvestrant 100

O=c1[nH]c(=O)n(C2CCCO2)cc1F (stereo not given)
60.9%: double positive events [6]
inactive: percent of DMSO control GFP [1] 93.5% | GFP response vs DMSO [2] 117% | percent response of DMSO control [3] 97.9% | GFP response vs DMSO [4] 81.4% | GFP response, % of DMSO [5] 95.6% | vesicle binding response [6] 137% | inhibition [7] -17.8% | superoxide response (% of plate) [8] 96.1% | aptamer binding inhibition [9] 7% | response [10] -4.34% | inhibition [11] -10.2% | response [12] 6.89% | binding (% of control) [13] 110% | efflux inhibition (fraction of control) [14] 0.09 | inhibition [15] 14% | differentiation response [16] 35.2%

CC1(C)Cc2nc3sc4c(=O)n(CC(N)=O)cnc4c3cc2CO1
67.5%: double positive events [6]
inactive: percent of DMSO control GFP [1] 90.9% | GFP response vs DMSO [2] 134% | percent response of DMSO control [3] 115% | GFP response vs DMSO [4] 73.2% | GFP response, % of DMSO [5] 82.2% | vesicle binding response [6] 159% | inhibition [7] 3.55% | superoxide response (% of plate) [8] 102% | aptamer binding inhibition [9] 10% | response [10] -4.57% | inhibition [11] 12.8% | response [12] -2.49% | binding (% of control) [13] 97% | efflux inhibition (fraction of control) [14] 0.41 | inhibition [15] 14% | differentiation response [16] -9.01%

CO[C@@]1(NC(=O)Cc2cccs2)C(=O)N2C(C(=O)O)=C(COC(N)=O)CS[C@@H]21
64.1%: double positive events [6]
inactive: percent of DMSO control GFP [1] 91.5% | GFP response vs DMSO [2] 130% | percent response of DMSO control [3] 111% | GFP response vs DMSO [4] 83.6% | GFP response, % of DMSO [5] 119% | vesicle binding response [6] 191% | inhibition [7] -18.8% | superoxide response (% of plate) [8] 112% | aptamer binding inhibition [9] 9% | response [10] -3.96% | inhibition [11] 1.97% | response [12] -0.45% | binding (% of control) [13] 93.6% | efflux inhibition (fraction of control) [14] 0.16 | inhibition [15] 14% | differentiation response [16] -7.37%

COc1cc2nc(N3CCN(C(=O)C4CCCO4)CC3)nc(N)c2cc1OC (stereo not given)
55.7% and 64.6%: double positive events [6]
inactive: percent of DMSO control GFP [1] 102% | GFP response vs DMSO [2] 106% | percent response of DMSO control [3] 95.5% | GFP response vs DMSO [4] 92.6% | GFP response, % of DMSO [5] 94% | vesicle binding response [6] 197% and 148% | inhibition [7] 1.62% and 5.61% | superoxide response (% of plate) [8] 98% and 91.7% | aptamer binding inhibition [9] -3% and 5% | response [10] 20.9% | inhibition [11] 8.12% and -5.62% | response [12] -29.6% and 2.76% | binding (% of control) [13] 109% and 107% | efflux inhibition (fraction of control) [14] -0.39 and -0.33 | inhibition [15] 7% and -13% | differentiation response [16] 22.4% and 10.1%

COc1ccc(-c2nnc(-c3cc4c(ccc5ccccc54)oc3=O)o2)cc1
inactive: percent of DMSO control GFP [1] 101% | GFP response vs DMSO [2] 93% | percent response of DMSO control [3] 96.7% | GFP response vs DMSO [4] 89.7% | GFP response, % of DMSO [5] 98% | vesicle binding response [6] 244% | inhibition [7] -20.9% | superoxide response (% of plate) [8] 75.6% | aptamer binding inhibition [9] -1% | inhibition [11] 6.88% | response [12] 1% | binding (% of control) [13] 97.2% | efflux inhibition (fraction of control) [14] 0.08 | inhibition [15] 0% | differentiation response [16] -0.8%
61%: double positive events [6]
active: response [10] 50.8%

COc1ccc(-c2[nH]ncc2CN(C)C(C)c2ccon2)c(OC)c1 (stereo not given)
61.9%: double positive events [6]
inactive: percent of DMSO control GFP [1] 92.4% | GFP response vs DMSO [2] 137% | percent response of DMSO control [3] 106% | GFP response vs DMSO [4] 78.7% | GFP response, % of DMSO [5] 91% | vesicle binding response [6] 143% | inhibition [7] 10.3% | superoxide response (% of plate) [8] 99.7% | aptamer binding inhibition [9] 2% | response [10] -3.13% | inhibition [11] 8% | response [12] -3.5% | binding (% of control) [13] 105% | efflux inhibition (fraction of control) [14] 0.01 | inhibition [15] 11% | differentiation response [16] -4.91%

O=C(NO)c1ccccc1O
63.6%: double positive events [6]
inactive: percent of DMSO control GFP [1] 103% | GFP response vs DMSO [2] 107% | percent response of DMSO control [3] 105% | GFP response vs DMSO [4] 94.8% | GFP response, % of DMSO [5] 106% | vesicle binding response [6] 158% | inhibition [7] 8.29% | superoxide response (% of plate) [8] 95.5% | aptamer binding inhibition [9] 2% | response [10] -0.56% | inhibition [11] 36.8% | response [12] -8.07% | binding (% of control) [13] 98.8% | efflux inhibition (fraction of control) [14] 0.03 | inhibition [15] 9% | differentiation response [16] -13.3%

CC(=O)Oc1cc2oc(=O)cc(C)c2cc1OC(C)=O
inactive: percent of DMSO control GFP [1] 101% | GFP response vs DMSO [2] 102% | percent response of DMSO control [3] 99.6% | GFP response vs DMSO [4] 73.5% | GFP response, % of DMSO [5] 86% | vesicle binding response [6] 207% | inhibition [7] -5.89% | superoxide response (% of plate) [8] 102% | aptamer binding inhibition [9] 10% | response [10] -3.64% | inhibition [11] 3.54% | response [12] 1.09% | binding (% of control) [13] 101% | efflux inhibition (fraction of control) [14] 0.08 | inhibition [15] 7% | differentiation response [16] -15.2%
60%: double positive events [6]

Cc1cccc(Nc2ncccc2C(=O)O)c1C
inactive: percent of DMSO control GFP [1] 103% | GFP response vs DMSO [2] 103% | percent response of DMSO control [3] 109% | GFP response vs DMSO [4] 90.1% | GFP response, % of DMSO [5] 108% | vesicle binding response [6] 203% | inhibition [7] 2.66% | superoxide response (% of plate) [8] 105% | aptamer binding inhibition [9] 1% | response [10] -6.59% | inhibition [11] 1.75% | response [12] -0.8% | binding (% of control) [13] 98.4% | efflux inhibition (fraction of control) [14] 0.08 | inhibition [15] 6% | differentiation response [16] -9.53%
62.7%: double positive events [6]

CC1Cc2ccccc2N1NC(=O)c1ccc(Cl)c(S(N)(=O)=O)c1 (stereo not given)
active: vesicle binding response [6] 19.9%
41.4%: double positive events [6]
inactive: percent of DMSO control GFP [1] 105% | GFP response vs DMSO [2] 103% | percent response of DMSO control [3] 105% | GFP response vs DMSO [4] 106% | GFP response, % of DMSO [5] 114% | inhibition [7] 3.14% | superoxide response (% of plate) [8] 99.9% | aptamer binding inhibition [9] 1% | response [10] -28.6% | inhibition [11] 7.39% | response [12] 2.79% | binding (% of control) [13] 99.5% | efflux inhibition (fraction of control) [14] 0.04 | inhibition [15] 7% | differentiation response [16] 11.8%

From PubChem BioAssay
